In general, AC50 refers to the concentration at which the activity in the assay is half-maximal.

“And” between values parts separate entries of the source, which are not always exact repeats. Equal entries are not always repeated. Out of some 16,000 compounds screened, about 5,700 (36%) were called active. Not shown: some 24% with an inconclusive outcome. Some of the results follow. Values without a mark were called inactive. Calls follow the shape of the dose curve; as a rule, active = well fitted curve in the direction sought with a large enough effect; inconclusive = small, poorly fitted or top-dose-only effect, or effect the other way; inactive = no such curve, though single readings can be large or run the other way.
% is scaled to controls: 0 for no effect and ±100 for the full control effect.

The target of the assay is Cytochrome P450 1A2 (Homo sapiens) (UniProt P05177). Description: Cytochrome panel assay with activity outcomes. The note with it: recombinant CYP, pro-luciferin dealkylation, luminescence, p450-cyp1a2; series mostly up to 57.1 µM.
Cytochrome P450 1A2 (Homo sapiens), sequence (P05177 whole entry, looked up): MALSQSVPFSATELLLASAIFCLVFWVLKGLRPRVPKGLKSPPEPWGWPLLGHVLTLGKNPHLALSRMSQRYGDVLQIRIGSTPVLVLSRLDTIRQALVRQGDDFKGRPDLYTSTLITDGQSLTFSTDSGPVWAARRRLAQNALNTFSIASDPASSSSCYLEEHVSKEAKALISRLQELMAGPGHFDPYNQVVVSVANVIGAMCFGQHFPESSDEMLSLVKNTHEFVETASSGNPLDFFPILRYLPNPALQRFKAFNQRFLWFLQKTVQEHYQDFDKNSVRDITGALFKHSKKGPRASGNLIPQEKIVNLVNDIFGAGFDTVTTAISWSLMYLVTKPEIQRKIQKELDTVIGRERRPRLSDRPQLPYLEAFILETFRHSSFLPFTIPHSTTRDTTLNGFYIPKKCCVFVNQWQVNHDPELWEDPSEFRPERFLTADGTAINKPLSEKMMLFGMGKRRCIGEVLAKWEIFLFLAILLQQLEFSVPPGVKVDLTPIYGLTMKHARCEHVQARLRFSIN
In the case of `Cc1cccc(C)c1NC(=O)N1CCC(N2CCCCC2)CC1`, the AC50 result is “inactive”.
The same measure, in the same setting: in the case of `Cc1noc(C)c1-c1cc(NCc2cccnc2)ncn1` it was 1 µM (active); in that of `CCCC(C(=O)OCCN(CC)CC)(c1ccccc1)c1ccccc1`, “inactive”.
Consider `Cc1ccc(NC(=S)NC2CCCC2)cc1`, for which the AC50 is 15.8 µM (active).
For the compound `CCN1CCCCC(=N/O)/C(=N/O)CCCC1`, the activity, negative = inhibition was -9.97% [at 11.4 µM].
Regarding `O=C1C[C@@H](O)[C@@H](O)[C@H]2[C@@H]3C(=O)N(C4CCCCC4)C(=O)[C@@H]3CC[C@H]12`, the activity, negative = inhibition was 4% [at 11.4 µM] and -9.85% [at 11.4 µM] and 5.4% [at 11.4 µM].
Regarding `O=C(N/N=C/c1c[nH]c2ccc(Br)cc12)c1ccn(Cc2ccc(Cl)cc2)n1`, the AC50 was 3.16 µM (active).
Still for that read-out and setting: in the case of `COCC(=O)N1CCC2(CCCN(Cc3ccccc3)C2)CC1` it was “inactive”.
For the compound `CCCn1cnc2c(SCc3ccc(Cl)cc3)nc(N)nc21`, the AC50 is 1.26 µM (active).
Turning to `Cc1nc(SCC(=O)Nc2ccc(N3CCOCC3)cc2)nc(C)c1C`, the AC50 result is “inactive”.
In the case of `NC(=O)c1ccc(N2CCCCC2)c(N2C(=O)C3CC=CCC3C2=O)c1` (stereo unspecified), the AC50 entry is “inactive”.
As to `O=c1cnc2cnc(Oc3cccc(Cl)c3)nc2n1C1CC1`, the AC50 was 2.51 µM (active).
Same read-out and setting: in the case of `O=C(NCCN1CCN(C(=O)C(c2ccccc2)c2ccccc2)CC1)C(=O)Nc1ccccc1` it was “inactive”; in that of `CCOC(=O)CC(=O)CSc1nc(-c2cccnc2)cc(C)c1C#N`, 10 µM (active); in that of `Cn1cc(/C=N/n2cnc3scc(-c4ccccc4)c3c2=O)c2ccccc21`, 8.91 µM (active).
The same measure, in the same setting: in the case of `COC(=O)C1=C(N)Oc2cc(C)n(CC3CCCO3)c(=O)c2C1c1ccccc1OC` (stereo unspecified) it was “inactive”.
Same read-out and setting: for `O=C(NNC(=O)c1cc2cc3ccccc3nc2s1)c1cccc(C(F)(F)F)c1` the value was “inactive”; for `Cc1ccc(/C=C/C(=O)NC(=S)Nc2ccccc2C(=O)NC2CCCCC2)cc1`, “inactive”.
As to `COc1ccc(-c2nn3cnnc3s2)cc1OC`, the AC50 was 20 µM (active).
Still for that read-out and setting: in the case of `O=C(NCC(=O)N(c1ccccc1)C(C(=O)NC1CCCC1)c1cccnc1)c1cccs1` (stereo unspecified) it was “inactive”; in that of `COc1cccc(Cn2c(=O)c(-c3cccc(C#N)c3)nc3cnc(N4CCN(C)CC4)nc32)c1`, “inactive”; in that of `Oc1ccc(-c2nc(-c3ccc(F)cc3)c(-c3ccncc3)[nH]2)cc1`, 15.8 µM (active).
Still for that read-out and setting: in the case of `CC(C)NC[C@@H](O)COc1ccc(COCCOC(C)C)cc1` it was “inactive”; in that of `Nc1nc(SCc2ccccc2[N+](=O)[O-])c2[nH]cnc2n1`, 5.01 µM (active).
`CCN(Cc1ccccc1)Cc1cccc([N+](=O)[O-])c1`: the AC50 was 5.01 µM (active).
With `COc1ccc(-c2cc(-c3c(O)c(OC)c4occc4c3OC)[nH]n2)cc1OC`, the AC50 was 6.31 µM (active).
Still for that read-out and setting: for `O=C(c1cnccn1)N1CCC2(CCCN(c3cccc(-c4ccccc4)c3)C2)CC1` the value was 20 µM (active).
On to `COCCNC(=O)CCn1c(=O)oc2ccccc21`, for which the AC50 result was “inactive”.
Consider `Cc1occc1C(=O)NNC(=O)c1ccc(F)cc1`, for which the AC50 entry was “inactive”.
`C[C@]12CC[C@H]3c4ccc(OC[C@H]5CO5)cc4CC[C@H]3[C@H]1CC[C@@H]2O`: the activity, negative = inhibition was -8.48% [at 11.4 µM].
Consider `CCOC(=O)c1cc(-c2ccc(Cl)cc2)nc2c1c(C)nn2CCC#N`, for which the AC50 is 0.891 µM (active).
`O=C(O)c1c(Cl)c(Cl)c(Cl)c(Cl)c1C(=O)Nc1ccc2cn[nH]c2c1`: the AC50 is 0.2 µM (active).
For the compound `Nc1nonc1-c1noc(CCCN2C(=O)c3ccccc3C2=O)n1`, the AC50 was 14.1 µM (active).
As to `Nc1ccc(N2CCN(C(=O)c3ccco3)CC2)cc1`, the AC50 entry is “inactive”.
Consider `CCCCCCCCCCCCCCCC(=O)NC[C@@H](COP(=O)([O-])OCC[N+](C)(C)C)OCC`, for which the AC50 entry was “inactive”.
Turning to `CS(=O)(=O)Nc1cccc(-c2cc(NCc3cccs3)ncn2)c1`, the AC50 was 6.31 µM (active).
For `CCCCCCN1Cc2ccccc2C1`, the AC50 is 12.6 µM (active).
The same measure, in the same setting: for `CCc1cc2c(=O)c(-c3nc4ccccc4[nH]3)coc2cc1OC(=O)N1CCOCC1` the value was “inactive”; for `Cc1ccc(S(=O)(=O)c2c(C)nn(C(C)(C)C)c2OC(=O)c2cccs2)cc1`, “inactive”; for `CC[C@H](NC(C)C)[C@H](O)c1ccc(O)c(O)c1`, 12.6 µM (active).
Regarding `COc1ccccc1CN1CC[C@@]2(CCCN(C(=O)c3c(C)noc3C)C2)C1`, the AC50 result was “inactive”.
The same measure, in the same setting: for `COc1ccc(C(C(=O)NC2CCCCC2)N(C(=O)c2sc(C)nc2C)c2ccc(C(C)=O)cc2)cc1` (stereo unspecified) the value was “inactive”; for `CO[C@@H]1CC[C@@]2(C)[C@@H](CC[C@@]3(C)[C@H]2CC=C2[C@H]4CC(C)(C)[C@H](O)[C@@H](OC(C)=O)[C@]4(CO)[C@H](O)C[C@]23C)[C@@]1(C)CO` (tested in a mixture with another compound), “inactive”.
Turning to `Cc1ccc(NS(=O)(=O)c2ccccc2Cl)c2c1CC(C)(C)O2`, the AC50 was 1.26 µM (active).
For the compound `C/C(=N/S(=O)(=O)c1ccc(Cl)c(Cl)c1)OCC(C)(C)C`, the activity, negative = inhibition is -4.08% [at 11.4 µM].
Take `CCCc1c(O)c2ccccc2n(-c2ccccc2)c1=O`: the AC50 was 14.1 µM (active).
Take `Cc1ccc(S(=O)(=O)Oc2ccc(/C=C(/NC(=O)c3ccccc3)C(=O)Nc3ccccc3)cc2)cc1`: the AC50 result is “inactive”.
Still for that read-out and setting: for `Cc1nnc(-c2cccc(Br)c2)c2cn(-c3ccc(Br)cc3)nc12` the value was 0.891 µM (active); for `COc1ccc(CNc2ncncc2-c2cccc(NS(C)(=O)=O)c2)c(OC)c1`, 15.8 µM (active); for `O=C(O)C1CCN(c2ncnc3ccc(-c4ccccc4C(F)(F)F)cc23)CC1`, “inactive”.
Turning to `COc1cc(-c2nnc(SCC3(c4ccccc4)OCCO3)o2)cc(OC)c1OC`, the AC50 was 12.6 µM (active).
As to `Cc1nn(C(=O)c2ccco2)c(C)c1Sc1ccc(Br)cc1`, the AC50 is 14.1 µM (active).
With `Nc1nccc(Nc2ccc(S(N)(=O)=O)cc2)n1`, the activity, negative = inhibition was -8.04% [at 11.4 µM].
Take `COc1ccc2[nH]cc(CCNc3ccnc(-c4ccc(N(C)C)cc4)n3)c2c1`: the AC50 was 0.631 µM (active).
Same read-out and setting: for `Cc1cccc(NC2(C(F)(F)F)N=C(c3ccccc3)NC2=O)n1` (stereo unspecified) the value was “inactive”; for `O=C(c1cc(C(F)(F)F)cc(C(F)(F)F)c1)N1CCC[C@@]2(CCN(Cc3ccncc3)C2)C1`, 12.6 µM (active); for `CN(c1ccccc1)c1nc(-n2ccnc2)nc(-n2ccnc2)n1`, 0.158 µM (active).
With `C=CCSc1nc2c(sc3nc(C)cc(C)c32)c(=O)[nH]1`, the AC50 is 1.12 µM (active).
Same read-out and setting: for `O=C(COc1ccc(Cl)cc1Cl)N/N=C/CCc1ccccc1` the value was 1 µM (active).
On the same count and under the same terms, in the case of `COc1cc([C@@H](O)CO)ccc1OS(=O)(=O)O` it was “inactive”; in that of `O=C(NCc1ccccc1)c1cccc(COc2cccc(Cl)c2)c1`, 17.8 µM (active); in that of `N#Cc1c(NC(=O)C2CC(c3ccccc3Cl)=NO2)sc2c1CCC2` (stereo unspecified), 3.55 µM (active).
The same measure, in the same setting: for `Cc1cccc(NC(=O)c2cc(=O)c3ccccc3o2)n1` the value was 2 µM (active); for `CC(C)CN1CCCC2(CCN(C(=O)c3cccn3C)CC2)C1`, “inactive”; for `COC(=O)[C@@]1(Cc2ccc(F)cc2)[C@H]2c3cc(C(=O)N4CCCC4)n(Cc4ccc(Cl)c(C(F)(F)F)c4)c3C[C@H]2CN1C(=O)c1ccccc1`, “inactive”.
Consider `Cn1cc(C(=O)c2cccc(Cl)c2Cl)cc1C(=O)O`, for which the AC50 entry was “inactive”.
Same read-out and setting: for `CC1CCN(C(=O)Nc2ccc3nsnc3c2)CC1` the value was 11.2 µM (active).
Consider `CN(C)Cc1ccccc1-c1nc(N(C)Cc2ccco2)c2ccccc2n1`, for which the AC50 is 0.794 µM (active).
Turning to `NC(N)=NN=Cc1c(Cl)cccc1Cl`, the AC50 was 7.94 µM (active) and 3.98 µM (active).
Still for that read-out and setting: for `CCCCC1CC(/C(C)=N/NC(N)=O)OC1=O` (stereo unspecified) the value was “inactive”; for `Cc1ccc(NC(=O)C2CC(=O)n3c(nc4ccccc43)N2)cc1` (stereo unspecified), “inactive”.
The same measure, in the same setting: in the case of `Cc1ccc(C)c(NC(=O)C2CC3c4ccccc4C2c2ccccc23)c1` (stereo unspecified) it was “inactive”; in that of `C[C@@H](C(=O)O)[C@H]1C[C@]1(C)[C@H](NC(=O)OCc1ccccc1)c1ccccc1`, “inactive”.
`C[C@@H]1CCC[C@H](C)N1`: the activity, negative = inhibition is 0.154% [at 25.6 µM].
In the case of `Cn1c(=O)n(-c2ccc(Cl)cc2)c(=O)c2c3c(sc21)COC(C)(C)C3`, the AC50 was 14.1 µM (active).
For `CC[C@@H]1CN2CCc3cc(OC)c(OC)cc3[C@H]2C[C@@H]1C[C@H]1NCCc2cc(OC)c(OC)cc21`, the activity, negative = inhibition was -3.72% [at 25.6 µM].
`COc1ccccc1-c1cncnc1N(C)Cc1ccco1`: the AC50 was 15.8 µM (active).
Same read-out and setting: for `CCC(=O)N(C)/C=C1\Sc2ccccc2C1=O` the value was 3.16 µM (active); for `NC(=O)N1c2ccccc2C=Cc2ccccc21`, “inactive”.
On to `O=C(N/N=C/c1ccco1)/C(=C/c1cccc([N+](=O)[O-])c1)NC(=O)c1ccccc1`, for which the AC50 result was “inactive”.
The same measure, in the same setting: for `CCOC(=O)N1CCN(C(=O)CNCc2cccs2)CC1` the value was “inactive”.
Turning to `COc1cc(C2C(=O)N(C3CCCC3)CC(=O)N2Cc2ccco2)ccc1OC(C)C` (stereo unspecified), the AC50 entry is “inactive”.
As for `Nc1cc(=O)[nH]c(N)n1`, the AC50 entry is “inactive”.
Same read-out and setting: for `COc1cc(/C=C\C(=O)N2CCC=CC2=O)cc(OC)c1OC` the value was 0.2 µM (active); for `Cc1cccc(C)c1NC(=O)CS(=O)CC(=O)NCCCc1ccccc1` (stereo unspecified), “inactive”.
On the same count and under the same terms, in the case of `C[N+]1(CC(=O)OCCCc2ccccc2)CCOCC1` it was “inactive”; in that of `COc1cc(/C=N/Nc2snc(SC)c2C#N)cc(OC)c1OC`, 4.47 µM (active).
As for `Cc1ccc2c(c1)N(CCC(=O)NCCN1CCOCC1)C(=O)CO2`, the AC50 entry is “inactive”.
For the compound `O=C(Oc1ccccc1)N1CCC2(CCCN(c3ccccn3)C2)CC1`, the AC50 is 20 µM (active).
On the same count and under the same terms, in the case of `COc1ccc(C2/C(=C(/O)c3ccccc3)C(=O)C(=O)N2c2ccccn2)c(OC)c1` (stereo unspecified) it was “inactive”; in that of `CCCC12CN3CC(CCC)(CN(C1)C3C(O)C(O)C(O)CO)C2=O` (stereo unspecified), “inactive”.

These data come from PubChem BioAssay AID1851 (National Center for Advancing Translational Sciences (NCATS), 2009).
